PubChem BioAssay AID1671192 (National Center for Advancing Translational Sciences (NCATS), 2021)
Inconclusive results are not listed. Calls of active or inactive are those of the source. The call rests on the fitted dose curve; in most records, active means well fitted curve in the direction sought with a large enough effect; inconclusive means small, poorly fitted or top-dose-only effect, or another doubt; inactive means no such curve, though single readings can be large or run the other way.

Target: Polyunsaturated fatty acid lipoxygenase ALOX15 (Homo sapiens) (UniProt P16050)
Test: Counterscreen qHTS for inhibitors of human arachidonate 12S-lipoxygenase (ALOX12): ALOX15 Assay; further: 0% is about no effect
Conditions: purified ALOX15 enzyme activity; series mostly up to 110 µM; activity change, negative = inhibition: at the top concentration
Excerpt: Assay Provider: Theodore R. Holman Ph.D.
University of California, Santa Cruz, California
Human lipoxygenase 12hLO is a member of the closely related lipoxygenase family of enzymes which catalyze the site-specific oxidation of arachidonic acid to various hormone precursor molecules and as such is a candidate for drug development in a variety of disease areas, such as cancer and inflammation. Inhibition of 12hLO activity was screened by utilizing arachidonic acid as a substrate. The extent of hydroperoxide product formation was measured by a secondary chromogenic reaction in which xylenol orange (XO, Sigma-Aldrich, cat. number 39,818-7) reacts with the ferric ions produced from the reaction between the hydroperoxide and ferrous ions. The Fe (III)-XO complex is characterized with red-shifted absorbance at 560 nm. A purified preparation of human 12hLO was supplied by Dr. Holman laboratory, University of California, Santa Cruz.
An assay against arachidonate 15-lipoxygenase (ALOX15) was developed to assess selective inhibition against ALOX12. Desired compounds would show potent inhibition against ALOX12 and minimal to no inhibition against ALOX15.
SEQUENCE No. (e.g., 1, 2, 3, etc.); PARAMETER (e.g., Cells, Incubation, Reagent, etc.); VALUE; DESCRIPTION
1; Enzyme; 3 uL; 40 nM ALOX15 (15hLO-1) enzyme solution dispensed in 1536-well Greiner black, clear bottom plates.
2; Compound; 23 nL; compounds and controls were added.
3; Incubate; 15 min; room temperature.
4; Substrate; 1 uL; 50 uM arachidonic acid (final concentration).
5; Incubate; 30 min; room temperature.
6; Reagent; 4 uL; Fe-XO solution was added to each well.
8; Incubation; 30 min; room temperature
9; Detector; absorbance; Read 1 at 405 nm absorbance using ViewLux (PerkinElmer) CCD imager.
10; Detector; absorbance; Read 2 at 573 nm absorbance using ViewLux (PerkinElmer) CCD imager.
NOTES (numbers refer to sequence above)
1; 40 nM ALOX15 (final concentration) in buffer solution (25 mM Hepes, 0.01% Triton X-100, pH 7.5) was dispensed in columns 1, 2, 5 - 48. Column 1 is neutral (100% activity). Buffer only was dispensed in columns 3 and 4 as no enzyme negative controls. The plates were covered with metal lids with gas-exchange holes.
2; Compounds were pin transferred via a Kalypsys Pin Tool (Wako USA) in column 5 - 48. Control compound was transferred in column 2, titration of nordihydroguaiaretic acid (NDGA, Sigma-Aldrich, N5023) with top concentration of 10 mM in DMSO then 1:2 dilution in duplicate. Dilution factor of 23 nL into 4 uL final assay volume.
3; Covered assay plates were incubated for 15 min at room temperature.
4; Substrate was added to start the reaction; 50 uM arachidonic acid (Sigma-Aldrich, St. Louis, MO) was dispensed throughout the plate.
6; Chromogenic detection reagent solution (divalent iron/xylenol orange, Fe-XO) was added to each well: 200 uM xylenol orange, 300 uM ferrous ammonium sulfate prepared freshly in 50 mM sulfuric acid.
9, 10; Two absorbance readouts were obtained at 405 nm and at 573 nm using a ViewLux high-throughput CCD plate imager (PerkinElmer). The 573 to 405 (Read 2 / Read 1) absorbance ratio was used to compute reaction progress.

Polyunsaturated fatty acid lipoxygenase ALOX15 (Homo sapiens), sequence (P16050 whole entry, looked up): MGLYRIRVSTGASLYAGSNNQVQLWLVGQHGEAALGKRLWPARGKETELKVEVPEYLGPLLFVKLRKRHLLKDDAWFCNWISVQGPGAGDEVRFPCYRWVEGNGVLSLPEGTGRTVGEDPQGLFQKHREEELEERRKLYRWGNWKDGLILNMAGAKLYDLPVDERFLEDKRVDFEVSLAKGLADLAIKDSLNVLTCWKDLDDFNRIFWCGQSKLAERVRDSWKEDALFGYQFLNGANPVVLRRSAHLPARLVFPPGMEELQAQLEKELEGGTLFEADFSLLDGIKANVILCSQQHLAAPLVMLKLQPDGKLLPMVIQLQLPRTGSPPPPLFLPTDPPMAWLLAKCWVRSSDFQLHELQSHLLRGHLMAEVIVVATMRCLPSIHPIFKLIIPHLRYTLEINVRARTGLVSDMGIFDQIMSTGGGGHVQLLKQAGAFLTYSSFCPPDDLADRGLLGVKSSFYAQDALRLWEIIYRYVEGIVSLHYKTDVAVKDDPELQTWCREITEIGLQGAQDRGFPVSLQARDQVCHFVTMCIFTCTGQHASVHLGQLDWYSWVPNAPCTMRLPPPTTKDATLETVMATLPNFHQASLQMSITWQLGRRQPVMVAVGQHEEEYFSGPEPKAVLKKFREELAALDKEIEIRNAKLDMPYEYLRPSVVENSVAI

| SMILES | activity change, negative = inhibition |
| --- | --- |
| CC(C)Nc1ncnc2c1CN(C1CCCNC1)C(=O)CN2C (stereo not given) | -15.1% [at 146 µM] (inactive) |
| Fc1ccc(OC2CN(Cc3cccc4ccccc34)C2)cc1F | -31.8% [at 146 µM] (inactive) |
| CN1CCC(C(=O)N2Cc3ccccc3OC3(CCN(C(=O)N(C)C)CC3)C2)CC1 | -19.9% (inactive) |
| CNCc1sc2ccccc2c1C | -9.89% [at 233 µM] (inactive) |
| NCc1ccc(-c2ccccn2)cc1 | -4.33% [at 233 µM] (inactive) |
| O=C(NC1CC1)c1cc(C2CC2)nc2onc(C3CCNC3)c12 (stereo not given) | -20.2% [at 146 µM] (inactive) |
| COCCNC(=O)c1cc(C)nc2onc(C3CCNC3)c12 (stereo not given) | -0.291% [at 146 µM] (inactive) |
| O=C(NC1CC1)c1cc(-c2ccccc2C(F)(F)F)nc2onc(C3CCNC3)c12 (stereo not given) | -18.1% (inactive) |
| COC(=O)CNC(=O)C1CCc2nnc(CNC(=O)c3cccnc3)n21 (stereo not given) | 3.05% (inactive) |
| O=C(c1ccccc1)N1CCC2(CC1)C(=O)NCN2C(=O)Cc1ccccc1 | 7.33% (inactive) |
| COc1ccc(CN2CCC3(C2)C(=O)Nc2ccccc23)cc1 (stereo not given) | -19.9% [at 146 µM] (inactive) |
| O=C(N1CCOCC1)N1CCCC1c1nnc2n1CCNC2 (stereo not given) | -2.38% [at 146 µM] (inactive) |
| NCc1ccc(-c2cccc(C(F)(F)F)c2)cc1 | 29.9% [at 146 µM] (inactive) |
| CC(=O)NC1CC2(CCN(C(=O)CCCNC(=O)OC(C)(C)C)CC2)Oc2ccccc21 (stereo not given) | 7.33% (inactive) |
| CN1CC(=O)N(C2CCNC2)Cc2c(NCCCN3CCCCC3)ncnc21 (stereo not given) | -20.5% (inactive) |
| COc1ccc(N(C)C2CN(C(=O)OC(C)(C)C)C2)cc1 | -26.9% [at 146 µM] (inactive) |
| CN1CC(=O)N(C2CCCNC2)Cc2c(NCCCO)ncnc21 (stereo not given) | -25.2% [at 146 µM] (inactive) |
| FC(F)(F)c1ccc(N2C3CCC2CN(Cc2cccc(-c4cccs4)c2)C3)cc1 | 0.0453% (inactive) |
| CC(C)(C)OC(=O)N1CC(Nc2cccc(Oc3ccccc3)c2)C1 | -2.09% [at 146 µM] (inactive) |
| CCc1nc2c(c(-c3ccc(OC)cc3)n1)CCN(Cc1ccc(OC)cc1)CC2 | -6.42% (inactive) |

| SMILES | activity change, negative = inhibition |
| --- | --- |
| O=C1NCc2ccccc2CC12CCCN2CC1=CCCCC1 (stereo not given) | -8.99% [at 146 µM] (inactive) |
| O=Cc1cccc(N2CCN(C(=O)c3ccncc3)CC2=O)c1 | -22.8% [at 146 µM] (inactive) |
| O=C1NC2(Cc3ccccc31)CN(C(=O)c1ccc3c(c1)OCO3)C2 | -17.4% [at 146 µM] (inactive) |
| CN1CC(=O)N(C2CCCNC2)Cc2c(NCC3CCCCCC3)ncnc21 (stereo not given) | -11.2% (inactive) |
| CC(C)NC(=O)N1CNC(=O)C12CCN(C(=O)CN)CC2 | -19.6% [at 146 µM] (inactive) |
| CCN1CCC2(Cc3ccccc3CN(C(=O)Cc3ccccc3)C2)C1 (stereo not given) | 3.4% (inactive) |
| O=C1NCc2ccccc2CC12CCN(Cc1ccc(F)cc1)C2 (stereo not given) | -11.6% [at 146 µM] (inactive) |
| Cc1ccc2nc(C3CCN(Cc4ccc(-c5cccs5)cc4)CC3)[nH]c(=O)c2c1 | -12% (inactive) |
| CCCC(=O)N1Cc2ccccc2CC2(CCN(Cc3ccc(O)cc3)C2)C1 (stereo not given) | 3.88% (inactive) |
| CN(C)C(=O)N1CCn2c(nnc2-c2cncc(Br)c2)C1 | -17% [at 146 µM] (inactive) |
| CC(=O)Nc1ccc(C(=O)N2C3CCC2CN(C(C)C)C3)cc1 | 16.4% [at 146 µM] (inactive) |
| COc1ccc(CNc2ncnc3c2CN(C2CCNCC2)C(=O)CN3C)cc1OC | -24.5% (inactive) |
| CN1CC(=O)N(C2CCCNC2)Cc2c(NC3CCCCCC3)ncnc21 (stereo not given) | -19% (inactive) |
| CC(=O)NC1CC2(CCN(C(=O)Cc3c(C)noc3C)CC2)Oc2ccccc21 (stereo not given) | -16.5% (inactive) |
| CC(=O)N1CCC(c2nnc3n2CCNC3)CC1 | -21.6% [at 146 µM] (inactive) |
| O=C(O)c1cccc(-c2cncc(C(=O)O)c2)c1 | -28.7% [at 146 µM] (inactive) |
| CN(c1ccc(Cl)c(Cl)c1)C1CNC1 | -16.7% [at 146 µM] (inactive) |
| CCC(CO)Nc1ncnc2c1CN(C1CCCNC1)C(=O)CN2C (stereo not given) | -25.6% (inactive) |
| Fc1ccc(CN2CCn3c(nnc3C3CCCNC3)C2)cc1 (stereo not given) | -21.6% [at 146 µM] (inactive) |
| CN1CC(=O)N(C2CCCNCC2)Cc2c(NCCCO)ncnc21 (stereo not given) | -13% [at 146 µM] (inactive) |
